Test [1] is described as follows: qHTS assay to identify small molecule antagonists of the estrogen related receptor (ERR) signaling pathway from Tox21 library - cell viability counter screen (AID 1224834). Note: nearly all actives have a fitted effect of over 30% in size. The gist of the method: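 Viability readout (CellTiter-Fluor fluorescence, 30 min at 37 C) multiplexed with the ERR assay; cells treated 17.5 h at 37 C with compounds delivered in DMSO.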
In test [2] the target is Luciferin 4-monooxygenase (Photinus pyralis) (UniProt P08659). Nature of the test: qHTS assay to identify small molecule inhibitors of firefly luciferase (AID 1224835). For activity change, negative = inhibition: series mostly up to about 120 µM. Note: nearly all actives have a fitted effect of over 25% in size. Note: potency is the fitted concentration of half-maximal effect. The procedure, abridged:
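Biochemical qHTS: compounds run as interplate titrations against purified firefly enzyme, with D-luciferin and ATP each at its KM concentration. Light output recorded by CCD imaging.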

The nature of test [3]: qHTS assay to identify small molecule agonists of the constitutive androstane receptor (CAR) signaling pathway - cell viability counter screen (AID 1224836). Note: series mostly up to about 92 µM; nearly all actives have a fitted effect of over 45% in size. The procedure, abridged:
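Using CellTiter-Fluor, viability of HepG2 cells harbouring hCAR and CYP2B6-2.2kb was measured following 23 h incubation with a 15-concentration compound series plus PK11195 (0.75 uM final).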
(In general: Quantitative high-throughput screening tests each substance at several concentrations.)

Test [4] in a line: qHTS assay to identify small molecule antagonists of the constitutive androstane receptor (CAR) signaling pathway - cell viability counter screen (AID 1224837). Note: series mostly up to about 92 µM; nearly all actives have a fitted effect of over 45% in size. The procedure, abridged: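 Fluorescence from CellTiter-Fluor served as the viability signal. Human hepatoma HepG2 cells stably bearing hCAR and CYP2B6-2.2kb received compound plus CITCO (50 nM final) for 23 hr.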
Test [5] has as its target Nuclear receptor subfamily 1 group I member 3 (Homo sapiens) (UniProt Q14994). Nature of the test: qHTS assay to identify small molecule antagonists of the constitutive androstane receptor (CAR) signaling pathway (AID 1224838).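 Note: HepG2 cells stably expressing hCAR with CYP2B6 luciferase reporter stimulated by CITCO; nearly all actives have a fitted effect of over 40% in size.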 The procedure, abridged: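 Quantitative HTS in double-stable HepG2-CYP2B6-hCAR cells. After 4 h plating, cells get compound (15 concentrations) and CITCO at 50 nM final, incubate 24 h at 37 C, then ONE-Glo luminescence is read.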

Test [6] deals with Thyrotropin receptor (Homo sapiens) (UniProt P16473). Nature of the test: qHTS assay to identify small molecule agonists of the thyroid stimulating hormone receptor (TSHR) signaling pathway (AID 1224843; calls by dose curve; note: nearly all actives have a fitted effect of over 45% in size). The gist of the method:
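TSHR-HEK293 cells in agonist mode, 30 min room-temperature step, then cAMP measured by competitive HTRF (cAMP-d2 with anti-cAMP cryptate) after 1 h at room temperature. Tested at 15 concentrations in triplicate.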

A short description of test [7]: qHTS assay to identify small molecule antagonists of the estrogen related receptor signaling pathway with the pleiotropic PPARgamma coactivator (PGC) from Tox21 10K library - cell viability counter screen (AID 1224840; active = well fitted cell-killing curve with a large enough effect in the repeat runs, not every such curve was filed as active; note: nearly all actives have a fitted effect of over 40% in size). The gist of the method: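 Compounds in DMSO, alongside positive and negative controls, were pinned onto PGC/ERR cells (2,000 per well). Exposure lasted 17.5 hours at 37 C, followed by a 30-minute CellTiter-Fluor incubation and fluorescence reading.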

Test [8] in a line: qHTS assay to identify small molecule antagonists of the estrogen related receptor signaling pathway with the pleiotropic PPARgamma coactivator (PGC) from Tox21 10K library (AID 1224841; call rule not given here; note: series mostly up to about 92 µM; actives are mostly falling curves and most rising ones were filed inactive; nearly all actives have a fitted effect of over 50% in size). The gist of the method:
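Compound exposure ran 18 hours at 37 C in PGC/ERR cells (2,000/well) that had first rested 6 hours in a 37 C/5% CO2 incubator. Luciferase activity was then detected with One-Glo after a 30-minute room-temperature step.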

A short description of test [9]: qHTS assay to identify small molecule agonists of the estrogen related receptor signaling pathway with the pleiotropic PPARgamma coactivator (PGC) from Tox21 10K library (AID 1224842). Note: nearly all actives have a fitted effect of over 15% in size. The procedure, abridged:
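PGC/ERR reporter cell line, 2,000 cells per well, incubated 6 h at 37 C before 23 nL compound in DMSO was added. After 18 h at 37 C, One-Glo luminescence read following 30 min at room temperature.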

Test [10] concerns the target Nuclear receptor subfamily 1 group I member 3 (Homo sapiens) (UniProt Q14994). Nature of the test: qHTS assay to identify small molecule agonists of the constitutive androstane receptor (CAR) signaling pathway (AID 1224839).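 For activation: HepG2 cells stably carrying human CAR and a CYP2B6 luciferase reporter; series mostly up to about 92 µM.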 Note: nearly all actives have a fitted effect of over 15% in size. Note: potency is the fitted concentration of half-maximal effect. The gist of the method: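 Double-stable HepG2 cells (hCAR, CYP2B6-2.2kb) seeded 4 h before compound addition. Exposure 24 h with 0.75 uM PK11195 final. Luciferase detected by ONE-Glo.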

Structures are written as SMILES. Values joined by “and” are separate entries in the source; they are usually repeats but may differ in a detail not shown here. Equal values may be shown once. Inconclusive results are not listed. Values without a mark were called inactive. Active and inactive are the calls of the source. Unless noted, calls come from the whole dose curve; as a rule, active = well fitted curve in the direction sought with a large enough effect in the repeat runs; inconclusive = weak or mixed curves; inactive = no such curve, though single readings can be large; an effect the other way counts as inactive or inconclusive.

The text below walks through data of PubChem BioAssay (Tox21).
% is set by controls: 0 for no effect and ±100 for the full control effect.

Sequence of Luciferin 4-monooxygenase (Photinus pyralis) (P08659 whole entry, looked up): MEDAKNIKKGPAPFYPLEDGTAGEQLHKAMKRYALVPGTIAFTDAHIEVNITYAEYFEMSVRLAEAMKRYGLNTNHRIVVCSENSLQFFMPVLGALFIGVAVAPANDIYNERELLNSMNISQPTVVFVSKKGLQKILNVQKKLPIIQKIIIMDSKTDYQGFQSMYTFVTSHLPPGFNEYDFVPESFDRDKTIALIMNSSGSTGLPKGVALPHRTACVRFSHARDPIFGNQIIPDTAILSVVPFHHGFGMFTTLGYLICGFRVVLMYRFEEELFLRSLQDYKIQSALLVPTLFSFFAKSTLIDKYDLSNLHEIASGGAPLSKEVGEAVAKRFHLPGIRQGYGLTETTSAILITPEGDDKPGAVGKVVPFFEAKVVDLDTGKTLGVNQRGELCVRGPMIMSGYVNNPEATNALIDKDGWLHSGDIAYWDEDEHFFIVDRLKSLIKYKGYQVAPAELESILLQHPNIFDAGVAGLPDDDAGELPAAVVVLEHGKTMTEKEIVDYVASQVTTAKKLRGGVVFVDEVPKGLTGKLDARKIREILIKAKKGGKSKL
Sequence of Nuclear receptor subfamily 1 group I member 3 (Homo sapiens) (Q14994 whole entry, looked up): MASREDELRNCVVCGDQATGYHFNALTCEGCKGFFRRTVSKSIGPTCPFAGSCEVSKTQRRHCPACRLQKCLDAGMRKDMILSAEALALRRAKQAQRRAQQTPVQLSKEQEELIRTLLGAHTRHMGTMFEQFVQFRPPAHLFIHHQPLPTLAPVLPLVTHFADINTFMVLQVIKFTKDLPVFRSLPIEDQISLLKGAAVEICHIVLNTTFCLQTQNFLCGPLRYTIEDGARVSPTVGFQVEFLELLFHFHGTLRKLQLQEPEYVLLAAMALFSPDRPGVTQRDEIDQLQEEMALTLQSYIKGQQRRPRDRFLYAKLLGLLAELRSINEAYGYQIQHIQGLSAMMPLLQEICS
Sequence of Thyrotropin receptor (Homo sapiens) (P16473 whole entry, looked up): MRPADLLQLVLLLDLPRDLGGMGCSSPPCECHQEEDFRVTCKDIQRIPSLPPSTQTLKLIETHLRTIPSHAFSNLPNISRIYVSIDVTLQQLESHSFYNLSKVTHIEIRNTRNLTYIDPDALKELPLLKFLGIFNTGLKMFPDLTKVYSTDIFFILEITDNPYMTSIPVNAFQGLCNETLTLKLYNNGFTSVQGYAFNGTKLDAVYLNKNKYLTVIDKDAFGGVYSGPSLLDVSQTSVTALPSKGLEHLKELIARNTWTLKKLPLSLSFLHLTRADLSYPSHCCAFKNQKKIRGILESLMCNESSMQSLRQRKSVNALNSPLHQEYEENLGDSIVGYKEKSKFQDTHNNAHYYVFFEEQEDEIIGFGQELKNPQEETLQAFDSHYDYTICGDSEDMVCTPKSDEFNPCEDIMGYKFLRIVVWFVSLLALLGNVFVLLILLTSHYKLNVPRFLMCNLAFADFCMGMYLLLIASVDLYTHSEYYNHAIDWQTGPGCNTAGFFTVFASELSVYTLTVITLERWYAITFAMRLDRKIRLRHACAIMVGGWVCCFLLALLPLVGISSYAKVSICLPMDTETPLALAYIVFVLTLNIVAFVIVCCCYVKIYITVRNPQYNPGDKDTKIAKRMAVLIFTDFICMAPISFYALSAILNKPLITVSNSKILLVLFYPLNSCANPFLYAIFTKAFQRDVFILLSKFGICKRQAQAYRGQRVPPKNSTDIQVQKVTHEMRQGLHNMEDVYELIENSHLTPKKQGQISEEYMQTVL

In the case of `ClCCN1CCCC1`, the Potency result in [1], in test [2], in test [3], in test [4], in test [5] and in [6] was “inactive” in each case.
Consider `CCOC(=O)N(C)N=O`, for which the Potency result in test [1], in test [2], in test [3], in test [4], in test [7] and in [8] was “inactive” each time. The Potency result in test [9] and in [6] was “inactive” in each case.
With `O=C(NC(O)C(Cl)(Cl)Cl)NC(O)C(Cl)(Cl)Cl` (stereo unspecified), the Potency result in test [1], in test [2], in test [3], in test [4] and in test [7] was “inactive” in each case.
For the compound `CN(C)C1CCCCC1`, the Potency entry in test [1], in test [2], in [3], in test [4], in [10] and in test [7] was “inactive” in each case. Moreover, the Potency entry in test [8] and in [9] was “inactive” in each case.
For the compound `CCOC(=O)CC(SP(=S)(OC)OC)C(=O)OCC` (stereo unspecified), the Potency result in test [1], in test [3], in test [4], in [5] and in [6] was “inactive” each time. Further, in [2], the Potency is 35.6 µM (active) and 38.9 µM (active).
In the case of `CCOC(=O)C(SP(=S)(OC)OC)c1ccccc1` (stereo unspecified), the Potency entry in test [1], in test [2], in test [3], in [4], in [7] and in test [8] was “inactive” each time. Further, the Potency result in test [9] and in test [6] was “inactive” in each case. Besides, the Potency in test [10] is 30.6 µM (active).
Consider `O=c1[nH]c2ccccc2n1C1CCNCC1`, for which the Potency entry in test [1], in [2], in test [3], in [4], in test [10] and in test [7] was “inactive” in each case. The Potency result in test [6] is “inactive”.
Regarding `Oc1ccc2c3c1O[C@H]1[C@@H](O)C=C[C@H]4[C@@H](C2)NCC[C@@]341`, the Potency result in [1], in test [2], in [3], in test [4], in test [7] and in test [9] was “inactive” throughout. For the same compound, the Potency entry in test [6] is “inactive”.
For `O=S1(=O)OCCO1`, the Potency result in [1], in test [2], in test [3], in [4], in test [7] and in test [8] was “inactive” each time. The Potency result in test [9] and in [6] was “inactive” each time.
Regarding `CCN(CCO)CCn1c(Cc2ccccc2)nc2c1c(=O)n(C)c(=O)n2C`, the Potency result in test [1], in test [2], in [3], in [4], in test [7] and in test [8] was “inactive” in each case. Further, the Potency result in test [9] and in [6] was “inactive” in each case.
For the compound `CC(Cl)(Cl)Cl`, the Potency result in test [1], in test [2], in [3], in test [4], in [10] and in [7] was “inactive” in each case. In addition, the Potency result in test [8] and in test [9] was “inactive” each time.
For `COC[C@@H](NC(C)=O)C(=O)NCc1ccccc1`, the Potency entry in test [1], in [2], in [3], in [4], in test [7] and in test [8] was “inactive” throughout. Moreover, the Potency entry in test [9] is “inactive”.
Consider `CCC(=O)OC1(c2ccccc2)CCN(C)CC1`, for which the Potency entry in test [1], in test [2], in test [3], in test [4], in [10] and in test [7] was “inactive” in each case. Further, the Potency result in [6] is “inactive”.
Consider `O=C(Cl)c1ccccc1`, for which the Potency entry in test [1], in test [2], in test [3], in test [4], in [10] and in test [7] was “inactive” throughout. Moreover, the Potency entry in [8], in test [9] and in test [6] was “inactive” each time.
In the case of `O=c1[nH]oc2c1CCNC2`, the Potency result in [1], in test [2], in test [3], in test [4], in [7] and in test [8] was “inactive” each time. Also, in test [9], the Potency result was “inactive”.
In the case of `CCCN1CCC[C@@H]2Cc3nc(N)ncc3C[C@H]21`, the Potency entry in test [1], in test [2], in test [3], in [4], in test [10] and in test [7] was “inactive” each time. Further, the Potency entry in [8], in test [9] and in test [6] was “inactive” each time.
As to `CN1COCN(Cc2cnc(Cl)s2)/C1=N\[N+](=O)[O-]`, the Potency entry in test [1], in test [2], in [3], in test [4], in test [7] and in [6] was “inactive” each time.
Turning to `CCCCOC(C)=O`, the Potency result in [1], in [2], in test [3], in test [4] and in [6] was “inactive” each time.
`O=C(Cl)OCc1ccccc1`: the Potency result in [1], in [2], in test [3], in test [5], in [10] and in test [7] was “inactive” throughout. Further, the Potency entry in test [8] and in test [9] was “inactive” in each case.
For the compound `CC(C)[C@]12CC(=O)[C@H](C)[C@H]1C2`, the Potency result in test [1], in test [2], in test [3], in test [4], in test [7] and in test [6] was “inactive” in each case.
Regarding `CCCOC(=O)c1cncn1C(C)c1ccccc1` (stereo unspecified), the Potency entry in test [1], in test [2], in test [3], in test [4], in [8] and in [9] was “inactive” throughout. The Potency entry in test [6] was “inactive”.
For `CC(=O)CN(CC(C)=O)N=O`, the Potency entry in [1], in [2], in test [3], in test [4], in test [8] and in test [9] was “inactive” throughout.
For the compound `BrCCc1ccccc1`, the Potency entry in test [1], in test [2], in [3], in test [5], in test [7] and in test [8] was “inactive” throughout. Besides, the Potency entry in test [9] and in test [6] was “inactive” in each case.
As to `CCCOC(=O)Cc1ccc(OCC(=O)N(CC)CC)c(OC)c1`, the Potency result in test [1], in test [2], in test [3], in [4], in [7] and in [6] was “inactive” in each case.
For `COC(=O)[C@@H](N)CCCN/C(N)=N/[N+](=O)[O-]`, the Potency entry in [1], in test [2], in [3], in test [4] and in test [6] was “inactive” throughout.
Regarding `C=C1CC[C@@]2(O)[C@H]3Cc4ccc(O)c5c4[C@@]2(CCN3CC2CC2)[C@H]1O5`, the Potency result in [1], in test [2], in test [3], in test [4], in test [8] and in [9] was “inactive” each time. In test [6], the Potency entry is “inactive”.
In the case of `CC(C)C(C)(N)C#N` (stereo unspecified), the Potency result in test [1], in [2], in test [3], in test [5], in test [10] and in test [7] was “inactive” in each case.
`Clc1cc2c(cc1Cl)Oc1cc(Cl)c(Cl)cc1O2`: the values for the viability change, negative = cytotoxic in [1], in test [3] and in test [7] were -2.52% [at 0.349 µM], -0.641% [at 0.349 µM] and -1.69% [at 0.349 µM], respectively. Moreover, the activity change, negative = inhibition in [2] was -7.47% [at 0.435 µM]. The activity change, negative = cytotoxicity in [4] was -2.86% [at 0.349 µM]. In addition, the activation in test [6] is 10.3% [at 0.349 µM].
For the compound `C=C(Cl)CCl`, the Potency entry in test [1], in test [2], in test [3], in test [4], in test [7] and in [6] was “inactive” throughout.
With `O=C(Cl)C(Cl)(Cl)Cl`, the Potency entry in [1], in test [2], in [3], in test [5], in test [7] and in test [6] was “inactive” each time.
Regarding `NCCOS(=O)(=O)O`, the Potency entry in test [1], in [2], in test [3], in test [4], in test [7] and in test [6] was “inactive” throughout.
Turning to `CNC(=O)Oc1ccccc1C(C)C`, the Potency entry in [1], in test [2], in test [3], in test [5], in test [7] and in [8] was “inactive” throughout. Further, the Potency result in [9] and in [6] was “inactive” throughout.
